Calls of active or inactive are those of the source.

This experiment in a line: CREB reporter modulators under forskolin, primary screen, cell-based, PC12, CRE-LacZ reporter, forskolin-stimulated (AID 1146).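 Also: PC12 cells with 6xCRE LacZ reporter stimulated by forskolin 10 µM; beta-galactosidase reporter signal reflecting CREB driven transcription.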 To be noted: luminescence, 4.5 h, higher = more signal, called active from +8 up or from −8 down.
For the compound `CC(C)[C@@H](OCc1ccccc1)[C@H](C)C=NOC[C@@H](O)COCc1ccco1`, the z-score was 0.109 (inactive). The same measure for `CC(C)(C)N1C(=O)[C@H]2[C@H]3[C@H](O)C=CC(=O)[C@@H]3CC[C@H]2C1=O`: -0.0003 (inactive); for `CCOC(=O)[C@H](CC(C)C)NC(=O)CCC1CC(OC(=O)NCc2cccc3ccccc23)CC2(CCCC(COC(=O)NCCOC)O2)O1` (stereo partly specified): 0.389 (inactive).

As for `Cc1ccc(S(=O)(=O)n2c3ccccc3c3nnc(C(=O)c4ccccc4)nc32)cc1`, the z-score was -1.15 (inactive). Turning to `CCN1C(=O)[C@H]2[C@H]3[C@H](O)[C@H](O)CC(=NOC[C@H]4O[C@H](c5ccccc5)C=C[C@@H]4Oc4ccc(OC)cc4)[C@@H]3CC[C@H]2C1=O`, the z-score is 0.126 (inactive).

For `Cc1cc2c(c(=O)o1)[C@@H](O)[C@H]1O[C@H]1C2=O`, the z-score is 0.0917 (inactive).

Regarding `C#CCCCON=C1C[C@@H](O)[C@@H](O)[C@@H]2[C@@H]3C(=O)N(c4cccc(Oc5ccccc5)c4)C(=O)[C@@H]3CC[C@H]12`, the z-score was -0.236 (inactive). As for `CC(CCN1CCc2nc(-c3ccccc3)c(-c3ccccc3)cc2C1)=NOC[C@@H](O)[C@H]1O[C@@H]2OC(C)(C)O[C@@H]2[C@H]1O`, the z-score was -0.311 (inactive). On to `CC(CCN1CCc2nc(-c3ccccc3)c(-c3ccccc3)cc2C1)=NOC[C@@H](O)COCc1ccco1`, for which the z-score is -0.724 (inactive).

With `CSCC[C@@H]1NC(=O)CC=C[C@@H](C)COC(=O)[C@@H](C)COC1=O`, the z-score is -0.846 (inactive). The same measure for `CC(=O)Nc1ccc([C@@H]2N[C@H](C(=O)O)CC[C@H]2C)cc1`: -1.21 (inactive); for `C#CCCCON=C1[C@H]2CCn3c(=O)n(-c4ccccc4)c(=O)n3[C@H]2[C@H](O)[C@@H]2O[C@H]12`: 0.462 (inactive). As to `COC(=O)[C@@H]1CC[C@H](C)[C@@H](c2ccc(C)cc2)N1C(=O)c1ccc(C=NOC[C@@H](C)[C@H](OCc2ccccc2)C(C)C)cc1`, the z-score is -0.207 (inactive). As for `CCOC(=O)[C@H](Cc1ccccc1)NC(=O)CCC1CC(OC(=O)NCc2cccc3ccccc23)CC2(CCCC(COC(=O)NCCC(C)C)O2)O1` (stereo partly specified), the z-score is 0.214 (inactive).

Take `C=CC[C@@H]1C=C[C@H](ON=C2[C@H]3CCn4c(=O)n(-c5ccccc5)c(=O)n4[C@H]3[C@H](O)[C@@H]3O[C@H]23)[C@@H](CO)O1`: the z-score was 0.312 (inactive). The same measure for `CCOC(=O)[C@H](CC(C)C)NC(=O)CCC1CC(OC(=O)NCc2cccc3ccccc23)CC2(CCCC(COC(=O)NCCOc3ccccc3)O2)O1` (stereo partly specified): -0.519 (inactive); for `C[C@@H](c1ccccc1)N1C(=O)[C@H]2[C@H]3[C@H](O)[C@H](O)CC(=NOCc4ccccc4)[C@H]3CC[C@H]2C1=O`: 0.0517 (inactive); for `CCCNC(=O)OC[C@H]1O[C@H](CCON=C(C)CCN2CCc3nc(CC)c(CC)cc3C2)C=C[C@@H]1Oc1ccc(OC)cc1`: 0.82 (inactive). The same measure for `CCCNC(=O)OC[C@H]1O[C@H](CCON=C(C)C)C=C[C@@H]1Oc1ccc(OC)cc1`: -0.315 (inactive); for `CC(=O)O[C@H]1C2=CO[C@H](C)[C@H]3[C@H]4C5=C([C@H](O)[C@H]6O[C@H]6C5=O)[C@H](OC4C)[C@@]23C(=O)[C@@H]2O[C@@H]21` (stereo partly specified): 16.6 (active). With `C=CC[C@@H]1C=C[C@H](ON=C[C@@H](C)[C@H](OCc2ccccc2)C(C)C)[C@@H](CO)O1` the figure was 0.3 (inactive). Turning to `COC(=O)CC=C[C@@H](C)[C@@H](C=NOC(C)CN1CCCc2nc(C)c(C)cc21)OC` (stereo partly specified), the z-score is 0.632 (inactive).

Take `CC(CCN1CCCCc2nc(C)c(C)cc21)=NOC[C@@H](C)[C@H](OCc1ccccc1)C(C)C`: the z-score is 0.264 (inactive). With `CON=C(C)CCC(=O)OC[C@H]1O[C@H](c2ccccc2)C=C[C@@H]1Oc1ccc(OC)cc1` the figure was -0.0322 (inactive); with `CON=CC[C@@H]1C=C[C@H](OC(C)=O)[C@@H](COC(C)=O)O1`, 0.46 (inactive). The same measure for `Cn1c(=O)n2n(c1=O)[C@H]1[C@H](O)[C@@H]3O[C@@H]3C(=O)[C@H]1CC2`: -0.69 (inactive).

For the compound `COc1ccc(COC(=O)NN=C2C[C@@H](O)[C@@H](O)[C@@H]3[C@@H]4C(=O)N(Cc5ccccc5)C(=O)[C@@H]4CC[C@H]23)cc1`, the z-score was -0.0005 (inactive). The same measure for `C#CCCCON=C1C[C@@H](O)[C@@H](O)[C@@H]2[C@@H]3C(=O)N(C(C)(C)C)C(=O)[C@@H]3CC[C@@H]12`: 0.262 (inactive); for `C[C@@H](c1ccccc1)N1C(=O)[C@H]2[C@H]3[C@H](O)[C@H](O)CC(=NO[C@@H]4O[C@H](CO)[C@@H](O)[C@H](O)[C@H]4O)[C@H]3CC[C@H]2C1=O`: 0.845 (inactive).

For `CCOC(=O)CCN1C(=O)[C@H]2[C@H]3[C@H](O)[C@H](O)CC(=NOCc4ccccc4)[C@H]3CC[C@H]2C1=O`, the z-score was -0.21 (inactive). Take `CO[C@H]1COC(=O)[C@@H](C)COC(=O)[C@H](COCc2ccccc2)NC(=O)CC=C[C@H]1C`: the z-score is -0.985 (inactive).

In the case of `COc1cccc([C@H]2Oc3ccc(OC)cc3C(=NO[C@@H]3O[C@H](COC(C)=O)[C@@H](OC(C)=O)[C@H](OC(C)=O)[C@H]3OC(C)=O)[C@@H]2O)c1`, the z-score is 0.38 (inactive). With `CCOC(=O)[C@H](CC(C)C)NC(=O)CCC1CC(OC(=O)NCc2ccc3c(c2)OCO3)CC2(CCCC(COC(=O)NCc3cccc(C(F)(F)F)c3)O2)O1` (stereo partly specified) the figure was 0.814 (inactive); with `CCN1C(=O)[C@H]2[C@H]3[C@H](O)[C@H](O)CC(=NOCC(C)C)[C@@H]3CC[C@H]2C1=O`, -0.2 (inactive); with `COC(=O)[C@H](C)NC(=O)CCC1CC(OC(=O)NCCc2ccc(F)cc2)CC2(CCCC(COC(=O)NCCC(C)C)O2)O1` (stereo partly specified), 0.283 (inactive).

`C=CC[C@@H]1C=C[C@H](ON=C(C)CCN2CCc3nc(-c4ccccc4)c(-c4ccccc4)cc3C2)[C@@H](CO)O1`: the z-score was -1.03 (inactive).

The values are drawn from PubChem BioAssay.
